eIF4H FP inh: inhibitors of RNA binding by human eIF4H | Q15056 | eIF4H fluorescence polarization binding assay | inhibition, % at 35 µM | 290,000 tested, 0.94% active | AID 2012;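 also: calls also rest on retests at 20 µM and on dose response follow-up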
PfM18AAP inh-1: blocks P. falciparum M18 aspartyl aminopeptidase | 290,000 tested, 1.2% active | AID 1822 | recombinant PfM18AAP, H-Glu-NHMec fluorogenic cleavage | inhibition, % at 7.35 µM;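 active = inhibition above the campaign mean inhibition over all tested compounds plus 3 SD, cut at about 28% in these data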;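 also: 0% = plate median of test compound wells and 100% = 2 mM ZnCl2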
PERK inh: human PERK inhibition, primary cell-based screen; AID 1416; inhibition, % at 5.6 µM; CHO PERK-DD fusion, SEAP luminescence translation reporter; 220,000 tested, 0.17% active;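 active = inhibition above the mean inhibition of all tested compounds plus 3 SD, set separately per screening campaign, cut at about 2.9% in these data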;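 also: PERK kinase domain activated by AP20187 dimerizer at 100 nM; 0% = DMSO with dimerizer and 100% = rapamycin at 8.4 µM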
PABP polyA inh: blocks human PABP binding to poly(A) RNA; fluorescence polarization; 290,000 tested, 1% active; AID 2014; P11940; inhibition, % at 35 µM;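 also: calls also rest on retests at 20 µM and on dose response follow-up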
MLLE-PAM2 inh: blocks PAM2 peptide binding to the PABP1 MLLE domain; GST-MLLE / FITC-PAM2 fluorescence polarization; 360,000 tested, 0.36% active; P11940; inhibition, % at 20 µM; AID 588489; in the data active = inhibition above about 35%, passing the limit was not always enough;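 also: plate controls were DMSO wells with GST-MLLE for no effect and wells lacking GST-MLLE protein for full effect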
eIF4E 4G PPI: eIF4E/eIF4G interaction inhibition in translation initiation; P63073+Q04637; TR-FRET eIF4E-eIF4GI(517-606) binding, 2 h; inhibition, % at 21.7 µM; 220,000 tested, 0.37% active;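 active = inhibition above about 30%, limit read from the data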;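 also: 0% = full FRET control wells and 100% = background wells lacking eIF4GI fragment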
PfM18AAP inh-2: PfM18AAP inhibition, confirmation | 2,400 tested, 28% active | inhibition, % at 7.35 µM | AID 2170 | recombinant PfM18AAP, H-Glu-NHMec fluorogenic cleavage | shares compounds with PfM18AAP inh-1;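 active = mean inhibition over replicate wells above the hit cutoff set for the earlier primary screen, cut at about 29% in these data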;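 also: 0% = median of test compound wells and 100% = 2 mM ZnCl2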
CTSL1 counter: counter-screen for PFM18AAP inhibitors: confirmation of human cathepsin L inhibitors; inhibition, % at 5.96 µM; shares compounds with PfM18AAP inh-1; 2,400 tested, under 10 active; purified cathepsin L1, Z-Leu-Arg-MCA fluorescence;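 active = average inhibition across replicates above the hit cutoff set in the earlier primary screen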;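 also: 0% = median of test compound wells and 100% = Z-Phe-Ala-diazomethylketone 1 µM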
Target sequence (P07711 whole entry, looked up): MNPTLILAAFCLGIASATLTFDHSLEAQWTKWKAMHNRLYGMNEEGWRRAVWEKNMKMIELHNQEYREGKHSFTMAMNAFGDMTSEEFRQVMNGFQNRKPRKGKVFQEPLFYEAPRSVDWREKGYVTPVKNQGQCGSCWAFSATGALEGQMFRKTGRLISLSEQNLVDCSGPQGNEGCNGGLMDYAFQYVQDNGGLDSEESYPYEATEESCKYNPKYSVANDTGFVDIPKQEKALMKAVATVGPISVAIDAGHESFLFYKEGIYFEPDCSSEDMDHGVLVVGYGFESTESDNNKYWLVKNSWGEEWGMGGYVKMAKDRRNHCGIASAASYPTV
* = called active by the depositor; i = inactive; ? = inconclusive; . = no result given; [ ] = another dose, or the depositor's remark. Rows were chosen to be rich in hits. Some 2.4% of all compounds tested hit in one or more screens of this group. Unless noted, no rule for the calls is given here.

SMILES | eIF4H FP inh | PfM18AAP inh-1 | PERK inh | PABP polyA inh | MLLE-PAM2 inh | eIF4E 4G PPI | PfM18AAP inh-2 | CTSL1 counter
N#CCC(=O)N/N=C/c1ccc(OC2CSC2)cc1 | -3 | 40* | 1 | 6 | 13 | 0 | -12 | 0
Cc1nc(-c2ccc(O)c(O)c2)cs1 | -4 | 94* | 0 | -4 | 15 | 14 | 87* | -12
Nn1cnnc1N/N=C/c1ccc(Cl)cc1Cl | 1 | 48* | . | 3 | -5 | . | -21 | 1
C=CCN(c1ccccc1Cl)S(=O)(=O)c1cccc(C(=O)OCC(=O)N(C)C2CCS(=O)(=O)C2)c1 (centres undefined) | 4 | -3 | 0 | 19 | -9 | 2 | . | .
O=C(O)CCC(=O)Nc1sc2c(c1C(=O)Nc1ccccc1)CCCCC2 | 23 | 37* | 1 | -3 | -50 | 5 | -19 | -2
Cc1csc(=O)n1CCC(=O)OC(C)C(=O)NCc1ccccc1 (centres undefined) | . | . | . | . | 16 | . | . | .
COC(=O)Cn1ncn2cccc2c1=O | -9 | -1 | 1 | -4 | -3 | 1 | . | .
CCOCc1c(C(=O)OCC(=O)/C(C#N)=C(\C)N)oc2ccccc12 | 19 | -1 | 1 | 14 | 4 | 2 | . | .
CSc1ncc(CO)n1Cc1ccccc1 | -4 | 4 | 0 | -4 | 3 | -1 | . | .
Cc1ccc(-n2c(Cc3cccn3C)nnc2SCC(=O)Nc2ccc3c(c2)OCO3)cc1 | -1 | 9 | 0 | 0 | -19 | -12 | . | .
CCN1CCc2c(sc(NC(=S)NC(=O)c3ccccc3)c2C#N)C1 | ? | 38* | 0 | 71 | -27 | -1 | -29 | 2
NS(=O)(=O)c1ccc(NNC(=O)c2cccs2)cc1 | 6 | 55* | -1 | -4 | -8 | -1 | 36* | 2
COc1ccc(NC(=O)NNC(=O)c2ccc3ccccc3c2O)cc1OC | 5 | 39* | . | 8 | -8 | . | 12 | -1
O=C(Nn1cnnc1)c1ccc(OC(F)(F)C(F)C(F)(F)F)cc1 (centres undefined) | 2 | 38* | . | 2 | -6 | . | 5 | -6
CCC(C)(C)NC(=O)CN(Cc1ccc(F)cc1)C(=O)CCC(=O)Nc1ccccn1 | -12 | -9 | . | -14 | 0 | . | . | .
Cc1ccc(NC(=O)CSc2ccc(-c3ccco3)nn2)cc1 | 25 | -4 | 0 | -4 | 26 | 8 | . | .
Oc1ccc(NCc2ccc(OCc3ccccc3)cc2)cc1 | 34 | 46* | . | 8 | 0 | . | -29 | -2
C=C(C)Cn1c(C2CC(=O)N(Cc3ccccc3)C2)nc2ccccc21 (centres undefined) | -2 | . | . | 2 | 6 | . | . | .
COc1ccc(/C(C)=N\Nc2nc(-c3ccccc3)cc(=O)[nH]2)cc1 | 7 | 40* | 1 | 7 | -3 | 14 | -31 | 5
COCCNC(=S)N(CCCN(C)C)Cc1cc2cc3c(cc2[nH]c1=O)OCCO3 | 10 | 4 | . | 4 | -80 | . | . | .
Cc1cc(C)c2c(N)c(C(=O)NNC(=O)c3ccccc3)sc2n1 | -10 | 44* | 1 | 0 | 6 | -2 | 12 | -1
COc1ccc2o/c(=N\O)c(C(=O)Nc3ccccc3OC)cc2c1 | 0 | 7 | 1 | 7 | 37 | -6 | . | .
CC(=O)Nc1ccc(S(=O)(=O)N[C@@H](C)C(=O)NC2CCCc3ccccc32)cc1 (some centres undefined) | . | . | . | . | -11 | . | . | .
O=C(CSc1nc(=O)n(CCCN2CCOCC2)c2c1CCC2)Nc1cccc(F)c1 | . | . | . | . | 17 | . | . | .
Clc1ccc2nc(CSc3ncn[nH]3)cn2c1 | -5 | 43* | 1 | -11 | 2 | -6 | 13 | 7
SMILES | eIF4H FP inh | PfM18AAP inh-1 | PERK inh | PABP polyA inh | MLLE-PAM2 inh | eIF4E 4G PPI | PfM18AAP inh-2 | CTSL1 counter
O=C1CSC(=S)N1/N=C/c1ccc2c(c1)OCCO2 | 6 | 34* | . | 1 | 15 | . | -9 | 0
Cc1ccc(C2=NCCn3c2c2ccccc2[n+]3[O-])cc1 | . | . | . | . | 8 | . | . | .
S=c1nc(C2CCCCC2)n(-c2ccccc2)[nH]1 | 29 | 35* | 1 | -8 | 11 | -1 | 3 | -4
O=C(NCc1cc2ccccc2[nH]1)C1CCC(=O)N(CC2CCCCC2)C1 (centres undefined) | . | . | . | . | -23 | . | . | .
O=C(Nc1cccc(-c2ccc3nncn3n2)c1)c1ccco1 | -2 | -3 | 0 | 0 | 2 | -7 | . | .
COc1cc2ccc(=O)oc2c(O)c1OCC=C(C)C | -4 | 40* | 0 | 3 | 26 | 3 | -38 | 2
CCOC(=O)C1=C(CC)OC(N)=C(C#N)C1c1cccs1 (centres undefined) | 11 | 14 | 3 | 13 | 32 | -20 | . | .
COC(=O)C1=C(C(=O)c2ccc(C)cc2)C(c2ccc(OC)c(OC)c2)n2nnnc2N1 (centres undefined) | 2 | 47* | 2 | 7 | -4 | 2 | -32 | 2
Cc1nc2ccccn2c1-c1csc(Nc2ccc(C(=O)O)cc2)n1 | 3 | 43* | . | 3 | 25 | . | 23 | 0
CCCCCCC1CCC(C(=O)N2CCOCC2)CC1 (centres undefined) | 9 | 1 | 0 | -3 | 4 | -4 | . | .
NC(=O)c1nnn(-c2ccc([N+](=O)[O-])cc2)c1-c1ccccc1 | 2 | -9 | 0 | -4 | 6 | 4 | . | .
NS(=O)(=O)c1ccc(NC(=S)NCCc2ccccc2)cc1 | 11 | 41* | 1 | 6 | 24 | 2 | 7 | 4
Cc1cc(C)nc(SCCc2ccncc2)n1 | 7 | 50* | 0 | 9 | 39 | -10 | -8 | -3
NC(=O)COc1ccc(-c2noc(COc3ccccc3[N+](=O)[O-])n2)cc1 | -1 | -4 | 0 | -5 | -1 | 1 | . | .
CC(=O)Oc1ccc(C(=O)O)cc1OC(C)=O | -8 | 70* | 2 | 12 | 0 | 1 | 50* | -5
O=C(Nn1c(O)c(C=C2N=c3ccccc3=N2)sc1=S)c1cccc(Cl)c1 | 66 | 54* | 0 | 38* | -72 | -6 | -3 | -2
O=C(N/N=C(\c1ccccc1)c1cccnc1)c1cc(O)ccc1O | -3 | -7 | . | -1 | . | . | . | .
O=S(=O)(NNc1cccc(Cl)n1)c1ccc(Cl)cc1 | -7 | 72* | . | -7 | 3 | . | 49* | -1
CCOc1ccc2[nH]c(=O)c(C(c3nnnn3C3CCCCC3)N3CCN(C)CC3)cc2c1 (centres undefined) | -3 | 1 | 0 | -6 | -13 | 1 | . | .
Nc1c(C(=O)Nc2ccccc2)sc2nc(N3CCOCC3)c3c(c12)CCCC3 | . | . | . | . | 21 | . | . | .
Cc1cccc(C(=O)NNC(=O)c2ccco2)c1O | -9 | 32* | . | -4 | 2 | . | 10 | -1
Oc1ccc2c(c1)C1CCCC1(N1CCOCC1)O2 (centres undefined) | 34 | 36* | 2 | 33 | 9 | 5 | -17 | -4
O=C(N/N=C/c1cccnc1)c1ccc(O)cc1 | -5 | 0 | . | -11 | 2 | . | . | .
